Structures are written as SMILES. The source made the active and inactive calls.

Assay [1] can be described thus: A549 cell viability effects, profiling panel, calcein-AM fluorescence, 48 h, basal (AID 1162). To be noted: higher = more signal.
Assay [2] can be described thus: adipocyte viability effects, profiling panel, cell-based, 3T3-L1 adipocytes, calcein-AM fluorescence, 48 h, basal (AID 1163). To be noted: 3T3-L1 adipocytes viability, higher = more signal.
Assay [3] can be described thus: HepG2 cell viability effects, profiling panel, calcein-AM fluorescence, 48 h, basal (AID 1164). The conditions noted are these: higher = more signal.
Assay [4] in a line: MM1S cell viability effects, profiling panel, calcein-AM fluorescence, 48 h, basal (AID 1165).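 Further: viability of MM1S multiple myeloma cells under basal unstimulated conditions.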 To be noted: higher = more signal.
The nature of assay [5]: basal RPMI8226 viability, no added stimulus, profiling panel, cell-based, calcein-AM fluorescence, 48 h, PK04 Diversity Set (AID 1166).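 Further: cells grown under basal conditions without added stimulus.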 The conditions noted are these: RPMI8226 myeloma viability, higher = more signal.
Assay [6] can be described thus: basal HepG2 mitochondrial membrane potential changes, profiling panel, cell-based, JC-1 fluorescence, 24 h, 100 nL compound (AID 1167). The conditions noted are these: higher = more signal.
Assay [7] in a line: basal 3T3-L1 adipocyte mitochondrial potential changes, profiling panel, cell-based, JC-1 fluorescence, 3T3-L1 adipocytes, 24 h, 100 nL compound (AID 1168). The conditions noted are these: JC-1 mitochondrial fluorescence, higher = more signal, called active from +8 up or from −8 down.
Assay [8] in a line: basal RPMI8226 mitochondrial membrane potential changes, profiling panel, cell-based, JC-1 fluorescence, 24 h, 100 nL compound (AID 1169). The conditions noted are these: RPMI8226 myeloma, JC-1 mitochondrial potential fluorescence, higher = more signal.
Assay [9] can be described thus: basal MM1S mitochondrial membrane potential changes, profiling panel, cell-based, JC-1 fluorescence, 24 h, 100 nL compound (AID 1170). The conditions noted are these: higher = more signal.
A short description of assay [10]: A549 lung cancer cell viability effects, profiling panel, resazurin fluorescence, 24 h, PK04 Diversity Set (AID 1171). To be noted: higher = more signal, called active from +8 up or from −8 down. (In general: Resazurin is reduced to fluorescent resorufin, in cell work by metabolically active cells.)
Further: test concentration not given here.

As to `COCCOC(=O)N1C(=O)[C@@]2(c3cc(C#CCNC(N)=O)ccc31)[C@H](C(=O)Nc1nc3ccccc3s1)[C@H]1C(=O)O[C@H](c3ccccc3)[C@H](c3ccccc3)N1[C@@H]2c1ccc(O)cc1`, the z-score is -0.277 in assay [1]; -0.133 in assay [2]; -0.287 in assay [3]; -1.19 in [4]; 0.258 in assay [5]; -3.96 in assay [6]. The z-score in [7] was -2.98 (inactive); in assay [8] it was -0.776; in assay [9] it was -1.14; in [10], 0.14 (inactive).

For the compound `CCOC(=O)C1=C[C@@H](C(C)(C)C)N(S(=O)(=O)c2ccc(C)cc2)[C@H]1c1ccc(OC)cc1`, the z-score in [1] was 0.279; in [2] it was -0.276; in [3] it was -0.778; in assay [4], -1.04; in assay [5], -1.23; in assay [6] it was 4.09. In addition, the z-score is -0.305 (inactive) in assay [7], -0.589 in [8], -0.676 in [9] and 2.62 (inactive) in [10].

Consider `C=C(CCCC)/C(=C/C[C@@H](OC(C)=O)c1ccc(OCCO)cc1)c1cc(C(=O)OC)ccc1OC`, for which the z-score in assay [1] was -0.144; in assay [2], -0.703; in assay [3] it was 0.447; in assay [4], -3.33; in assay [5] it was -3.24; in assay [6], 0.621. The z-score in assay [7] was -1.5 (inactive); in assay [8], -0.826; in assay [9] it was -1.3; in assay [10] it was 0.293 (inactive).

On to `COC(=O)C(CC#Cc1ccc2c(c1)[C@]1(C(=O)N2)[C@H](c2ccc(OCCO)cc2)N2[C@H](c3ccccc3)[C@H](c3ccccc3)OC(=O)[C@H]2[C@@H]1C(N)=O)C(=O)OC`, for which the z-score in assay [1] was -0.729; in assay [2], 0.251; in [3], -0.188; in assay [4] it was -2.2; in assay [5] it was -1.68; in assay [6], -0.68. The z-score in assay [7] was 0.81 (inactive); in [8] it was -1.12; in [9], -0.927; in assay [10] it was -0.0032 (inactive).

With `COc1ccc(C(O)C2C=CC3C(=O)N(c4ccccc4)C(=O)C3N2Nc2ccccc2F)c2ccccc12` (stereo not given), the z-score in assay [1] is 0.23; in assay [2], -0.229; in assay [3], -0.737; in assay [4], -1.91; in [5], -1.61; in [6], -1.78. The z-score in assay [7] was 0.385 (inactive); in [8], -0.172; in [9], -0.754; in assay [10], 0.473 (inactive).

Take `OCCCc1cc[n+](Cc2cc3c(cc2Br)OCO3)cc1`: the z-score in assay [1] was -0.322; in assay [2], 0.504; in assay [3] it was -0.325; in [4], 0.4; in assay [5] it was -0.419; in assay [6] it was 0.138. Besides, the z-score in assay [7] is 0.506 (inactive); in assay [8], -0.437; in [9], 1.39; in assay [10], -0.298 (inactive).

Consider `O=C(NCCN1CCOCC1)[C@@H]1c2ccccc2C(=O)N(CC23CC4CC(CC(C4)C2)C3)[C@H]1c1ccc(CO)cc1`, for which the z-score in [1] is -0.0791; in assay [2], 1.43; in assay [3] it was 0.45; in assay [4], -0.846; in assay [5], -0.327; in assay [6], 2.95. Also, the z-score in assay [7] was -0.634 (inactive); in assay [8], 0.434; in assay [9] it was -0.388; in [10], 1.8 (inactive).

For `O=C1N(Cc2ccccc2)Cc2ccccc2C[C@@]12COC(c1ccc(OCCCO)cc1)=N2`, the z-score was -1.62 in assay [1]; 1.06 in assay [2]; 0.325 in assay [3]; -3.63 in [4]; -4.39 in assay [5]; -0.641 in assay [6]. In addition, the z-score in [7] was 0.172 (inactive); in [8], -1.18; in assay [9], -1.91; in assay [10] it was -2.8 (inactive).

In the case of `COc1c(C)cc(-c2nc(-c3ccccc3)c3c(c2C)CO[Si]3(C(C)C)C(C)C)cc1C`, the z-score in assay [1] is -0.926; in [2] it was -1.12; in assay [3] it was -0.518; in assay [4], -0.532; in assay [5] it was -0.931; in assay [6], -0.175. Moreover, the z-score in assay [7] is -1.19 (inactive); in assay [8], 0.379; in assay [9], -0.294; in [10], 1.44 (inactive).

For `CCN1C(=O)C2CC(=O)C3C(CN(S(=O)(=O)c4ccc(C)cc4)C3c3ccc(C)cc3)C2C1=O` (stereo not given), the z-score in assay [1] was 0.159; in assay [2], -0.902; in assay [3], 0.118; in assay [4], 1.03; in [5], 0.0667; in assay [6], -0.167. Also, the z-score is -0.00388 (inactive) in [7], -0.129 in [8], -1.25 in assay [9] and -0.064 (inactive) in assay [10].

Turning to `CN(C)CCCCNC(=O)[C@H]1C[C@H]2C(=O)N[C@@H](CCCCN(C)C)C(=O)N2[C@H]1c1ccc(O)cc1`, the z-score was 0.897 in assay [1]; 0.613 in [2]; 0.218 in [3]; 0.428 in assay [4]; 1.26 in assay [5]; 0.754 in assay [6]. Further, the z-score in [7] was 0.903 (inactive); in assay [8], -0.623; in assay [9], -0.379; in assay [10], 1.2 (inactive).

As for `COc1ccc(C(=O)Nc2ccc(CN3C(=O)[C@@]4(O[C@@H](CC(=O)N(CCO)Cc5ccccc5)[C@H]([Si](C)(C)c5ccc(OC)cc5)[C@H]4C)c4ccccc43)cc2)cc1`, the z-score was -0.86 in [1]; 1.4 in assay [2]; -1.04 in assay [3]; -0.507 in assay [4]; -1.47 in [5]; 0.656 in [6]. Also, the z-score in assay [7] is 0.816 (inactive); in assay [8] it was -0.931; in assay [9], -0.493; in assay [10], -0.861 (inactive).

Regarding `CC(C)c1ccc(NN2C(C(O)C3=C[C@H]4C[C@@H](C3)C4(C)C)C=CC3C(=O)N(c4ccccc4)C(=O)C32)cc1` (stereo not given in full), the z-score in [1] is 0.0464; in assay [2], -0.395; in assay [3], 0.165; in assay [4] it was -1.16; in assay [5], -1.04; in assay [6] it was -2.56. Besides, the z-score was -0.401 (inactive) in [7], -0.366 in assay [8], 0.758 in assay [9] and -0.186 (inactive) in assay [10].

`CCCN1C(=O)[C@@]2(c3ccc([N+](=O)[O-])cc3)CC(=O)N(C3CCCCC3)[C@@H]2c2ccc(CO)cc21`: the z-score was -0.522 in [1]; -0.952 in assay [2]; -0.574 in assay [3]; -0.679 in assay [4]; -0.173 in assay [5]; -1.19 in assay [6]. The z-score in assay [7] was -0.626 (inactive); in assay [8], -0.696; in assay [9] it was -0.868; in [10], -0.291 (inactive).

For the compound `CC(C)c1ccc(NN2C(C(O)C3CCCCC3)C=CC3C(=O)N(c4ccccc4)C(=O)C32)cc1` (stereo not given), the z-score was 0.19 in [1]; -1.19 in assay [2]; 1.41 in assay [3]; -0.381 in assay [4]; -0.886 in assay [5]; -1.49 in assay [6]. Further, the z-score is -0.176 (inactive) in [7], 0.227 in [8], -1.36 in assay [9] and -0.519 (inactive) in assay [10].

Source of the values: PubChem BioAssay.
